In PubChem BioAssay AID686978 (National Center for Advancing Translational Sciences (NCATS), 2013):
In all, about 420,000 compounds went through this assay and about 64,000 (15%) were called active. About 27% were inconclusive and are not listed. These entries were drawn from the full list. A number with no mark means an inactive call. Calls come from the whole dose curve; as a rule, active = well fitted inhibition curve with a large enough effect; inconclusive = small, poorly fitted or top-dose-only effect; inactive = flat fitted curve, though single readings scatter.

Assay: qHTS for Inhibitors of human tyrosyl-DNA phosphodiesterase 1 (TDP1): qHTS in cells in absence of CPT; note: nearly all actives have a fitted effect of over 55% in size
Settings: DT40 Tdp1-/- hTDP1 cells, no CPT, ATP luminescence, 48 h; activity change, negative = growth inhibition: at 46.2 µM (top of the series)
Description: Human tyrosyl-DNA phosphodiesterase 1 (TDP1) is a novel repair gene, and we propose to use it as a new target for anticancer drug development. TDP1 is not an essential protein, but under treatment with topoisomerase I poison (camptothecin: CPT), TDP1 works as a critical factor for cell survival. To directly identify novel TDP1 inhibitors active in a cellular environment, we have knocked-out the Tdp1 gene in chicken DT40 cells (Tdp1-/-) and generated a complemented counterpart cells that contains a stable transfection of the human TDP1 gene (Tdp1-/-;hTDP1 cells). For the primary screen, Tdp1-/-;hTDP1 cells will be exposed to small molecules in the presence or absence of CPT, and their growth kinetics will be evaluated after 48 hours by measuring ATP activity. […] The hit compounds will then be evaluated in the presence or absence of CPT using Tdp1-/- cells. […] In tertiary assays, biochemical gel-based assays will be used to assess whether the hit compounds specifically target TDP1.
To this end, we have screened this cell line against the MLSMR in two primary screens. In one screen we add CPT and in the other we screen in the absence of CPT; this AID represents the screen where CPT was absent.
NIH Chemical Genomics Center [NCGC]
NIH Molecular Libraries Probe Centers Network [MLPCN]
Assay Submitter (PI): Yves Pommier, NCI
DT40-hTDP1 cells without 20 nM Camptothecin (add 20 microL of DMSO in 1 L of cell culture medium) were dispensed at 400 cells/5microL/well in tissue culture treated 1536-well white wall/solid bottom assay plates (Greiner Bio-One North America, NC, U.S.A.) using a Multidrop Combi 8 channel dispenser (Thermo Fisher, Waltham, MA, USA). 23 nL compounds and controls were transferred using the pin tool (Kalypsys, San Diego, CA, USA) to the assay plates. The assay plates were then incubated at 37 masculineC for a minimum 48 hr. Three microL of Cell Titer Glo solution was added to the plates and incubated at RT in dark for 30 min. Luminescence was read using ViewLux (Perkin Elmer) with 1 sec exposure slow speed, high gain and 2x binning.
% is set by controls: 0 for no effect and ±100 for the full control effect; potency is the fitted concentration of half-maximal effect.

Compared with Clc1ccc(CSc2nnc([C@@H]3CCCN3)o2)cc1, Cc1ccc(-c2nnc(SCc3ccccc3C)o2)cc1 is lower in “activity change, negative = growth inhibition” value: -17% for the first, -26.2% for the second.

Compared with CS(=O)(=O)c1ccccc1C(=O)Nc1ccc2sccc2c1, O=C(O)c1ccccc1C(=O)Nc1nc(-c2ccccc2)cs1 is lower in “activity change, negative = growth inhibition” value: 14.5% for the first, -0.805% for the second.

Going from O=C(/C=C/c1ccccc1[N+](=O)[O-])OCC(=O)N1CCCC1 to COCC(=O)N1CCC2(CCCN(c3ccccc3)C2)CC1, the “activity change, negative = growth inhibition” value falls from 18.5% to -15.7%.

Compared with CCC(C(=O)Nc1c(C)cccc1C)n1c(-c2cc(C)cs2)nc2ccccc21 (configuration not stated), O=C(Nc1ccccc1)Nc1nc2ccccc2s1 is higher in “activity change, negative = growth inhibition” value: -14.6% for the first, -2.58% for the second.

Going from O=C(CCSCc1cccc(F)c1)NCc1ccccc1 to CCN(CC(=O)NCCc1ccccc1)S(=O)(=O)c1ccc(C)cc1, the “activity change, negative = growth inhibition” value falls from -7.79% to -8.2%.

First: CCC(C)c1ccc(O)c(/C=N/O)c1 (configuration not stated)
Second: CCC(=O)Nc1ccc(C(=O)Nc2cc(C)on2)cc1
The “activity change, negative = growth inhibition” value of the first is higher: 16.9% for the first, 2.69% for the second.

First: Cc1cc(C)n(-c2nc(O)cc(=O)[nH]2)n1
Second: Cc1nn(CC(=O)Nc2nc3ccccc3s2)c(C)c1[N+](=O)[O-]
The “activity change, negative = growth inhibition” value of the first is higher: 8.33% for the first, -13.3% for the second.

First: CS(=O)(=O)N(CC(=O)NC1CCCC1)Cc1ccc(F)cc1
Second: COc1ccccc1CNC(=O)CN1CCC(n2cnc3cc(F)ccc32)CC1
The “activity change, negative = growth inhibition” value of the first is higher: -6.2% for the first, -29.6% for the second.

Going from Cc1ccc(OCC(=O)N2CCN(C(=O)c3cccnc3)CC2)cc1 to Cc1ccc(C(=O)NNC(=O)c2cccs2)cc1, the “activity change, negative = growth inhibition” value falls from -10.2% to -20%.

Going from Cc1ccc(NC(=O)Cc2nc(COC(=O)C(C)NS(=O)(=O)c3ccc(C)cc3)cs2)cc1 (configuration not stated) to CC(=O)Nc1ccc(S(=O)(=O)Nc2nc(-c3ccc(C(C)(C)C)cc3)cs2)cc1, the “activity change, negative = growth inhibition” value rises from -26.5% to -17.4%.

First: CC(=O)c1ccc(NC(=O)CSc2nnc(NC(=O)Nc3ccccc3)s2)cc1
Second: CC(=O)c1ccc(NC(=O)N[C@@H](Cc2ccccc2)C(=O)O)cc1
The “activity change, negative = growth inhibition” value of the first is lower: -28.6% for the first, -2.61% for the second.

First: Cc1nc(NNC(=O)c2ccccc2)cc(-c2ccccc2)n1
Second: O=c1cc(Cl)c2ccccc2n1-c1ccccc1
The “activity change, negative = growth inhibition” value of the first is lower: -10.7% for the first, -3.55% for the second.

Compared with CN1C(=O)C2(OCCCO2)c2cc(Cl)ccc21, CCN1N=C(c2ccccc2)CCC1=O is lower in “activity change, negative = growth inhibition” value: 7.23% for the first, 0.898% for the second.

Going from O=C(CNC(=O)Cc1ccccc1)NCC(=O)OCC(=O)c1ccccc1Cl to CCCNC(=O)COc1coc(CN2CCN(Cc3ccccc3)CC2)cc1=O, the “activity change, negative = growth inhibition” value rises from -18.5% to 11.7%.

Going from O=C(c1snnc1-c1ccccc1)N1CCOCC1 to O=C(C1CCCO1)N1CCC(c2nc3ccccc3[nH]2)CC1 (configuration not stated), the “activity change, negative = growth inhibition” value falls from 7.46% to -4.09%.

First: Cc1nn(C(C)CC(=O)O)c(C)c1C (configuration not stated)
Second: Cc1c(NC(=O)c2c([N+](=O)[O-])cnn2C)c(=O)n(-c2ccccc2)n1C
The “activity change, negative = growth inhibition” value of the first is higher: 5.41% for the first, 5.36% for the second.

First: COc1ccc(C(=O)OCC(=O)NCC2CCCO2)cc1[N+](=O)[O-] (configuration not stated)
Second: COc1ccc(C(CNC(=O)c2cc3c(s2)CCCC3)N2CCOCC2)cc1 (configuration not stated)
The “activity change, negative = growth inhibition” value of the first is higher: 12.4% for the first, 0.592% for the second.

First: O=S(=O)(c1ccccc1)N1CCC(c2ccccc2)CC1
Second: CCOC(=O)C1CCN(C(c2ccc(F)cc2)c2sc3nc(-c4ccco4)nn3c2O)CC1 (configuration not stated)
The “activity change, negative = growth inhibition” value of the first is lower: -16.2% for the first, -15.8% for the second.

Going from O=C(NCC12CC3CC(C1)CC(CNC(=O)N1CCCC1)(C3)C2)N1CCCC1 to CCCS(=O)(=O)N1CCCC(C(=O)NCCN2CCCCC2C)C1 (configuration not stated), the “activity change, negative = growth inhibition” value rises from -19.6% to 9.41%.

Going from Cc1ccc(-n2c(-c3ccc(Cl)cc3)n[nH]c2=S)cc1 to C/C(=N\NS(=O)(=O)c1ccc(Cl)cc1)c1ccc(NC(=O)c2ccco2)cc1, the “activity change, negative = growth inhibition” value falls from -8.56% to -12.3%.

Going from NC(=O)NCCCC(=O)O to Cc1c(NC(=O)Nc2ccccc2Cl)sc(=S)n1C, the “activity change, negative = growth inhibition” value falls from 25.5% to 9.06%.

For O=C(c1ccc(F)cc1)c1cn(Cc2ccc(F)cc2)c2cc3c(cc2c1=O)OCCO3, the “activity change, negative = growth inhibition” value was -19.6%.

For CCC(C(=O)NCc1ccccc1)n1c(Cc2cc(F)cc(F)c2)nc2ccccc21 (configuration not stated), the Potency was 16.4 µM (active).
In the case of CC(=O)Nc1ccc(-c2csc(NC(=O)Nc3ccccc3)n2)cc1, the Potency was 1.16 µM (active).
For Cc1ccc(-c2csc(NNC(=O)c3ccccc3)n2)cc1, the Potency was 5.17 µM (active).
With CSc1nsc(NC(=O)Nc2ccccc2)n1 the Potency was 20.6 µM (active).
In the case of CC(=O)Nc1ccc(C(=O)Nc2nc(-c3cc(C)n(Cc4ccccc4)c3C)cs2)cc1, the Potency was 14.6 µM (active).
In the case of O=S(=O)(c1ccc(Br)cc1)N1CCC(c2nc3ccccc3[nH]2)CC1, the Potency was 20.6 µM (active).
In the case of Cc1ccc(-n2c3nc(=O)[nH]c(=O)c-3cc3c(Cl)cccc32)cc1, the Potency was 0.731 µM (active).
In the case of CCC(C)Cn1c(O)cc2nn(-c3nc4ccccc4s3)c(=O)c-2c1C (configuration not stated), the Potency was 18.4 µM (active).
For CCOc1ccc(C(=O)c2cn(Cc3ccccc3OC)c3ccc(F)cc3c2=O)cc1, the Potency was 20.6 µM (active).
